From PubChem BioAssay (NCATS)
Results filed as inconclusive are left out. Some structures have more than one record in an assay (separate samples or runs), and their calls can disagree. A number with no mark means an inactive call. Active and inactive are the calls of the source. Calls come from the whole dose curve; as a rule, active = well fitted inhibition curve with a large enough effect; inconclusive = small, poorly fitted or top-dose-only effect; inactive = flat fitted curve, though single readings scatter.

Assay: Drug repurposing screens with cells derived from glioblastoma tumor samples (AID 1345199); note: nearly all actives have a fitted effect of over 40% in size
Settings: GBM patient neurospheres viability, ATP luminescence, 48 h
Experimental: CD133+ cells were isolated from GBM patient biopsies and cultured as neurospheres. Neurospheres from four patients were used to screen the NCATS pharmaceutical collection (NPC) library of approved drugs and bioactive compounds. […] The neurospheres were incubated with drugs for 48 hours in 1536-well format, then assayed with an ATP content cell viability assay. […] These hits were cherry picked to confirm activity in the four original GBM lines screened plus three other slower growing GMB lines (unable to yield enough cells for a full primary screen). Variable activities of the confirmed primary hits in the different GBM patient lines were observed. The patient line 206 responded to the greatest number of compounds and line 923 responded to the least amount of active compounds.

[1] = at 45.9 µM (top of the series), tumour line B
[2] = at 45.9 µM (top of the series), tumour line D
[3] = at 46 µM (top of the series), tumour line A
[4] = at 46.1 µM (top of the series), tumour line C
[5] = at 91.6 µM (top of the series), tumour line B
[6] = at 91.6 µM (top of the series), tumour line D
[7] = at 99.2 µM (top of the series), tumour line C
% is set by controls: 0 for no effect and ±100 for the full control effect; potency is the fitted concentration of half-maximal effect.

Clc1ccccc1Cl
activity, negative = cell killing [1]: -2.22% | activity, negative = cell killing [2]: -8.63% | activity, negative = cell killing [3]: -3.16% | activity, negative = cell killing [4]: -0.0025%

Cc1ccccc1-n1c(C)nc2ccccc2c1=O
activity, negative = cell killing [1]: -8.69% | activity, negative = cell killing [2]: -13.3% | activity, negative = cell killing [4]: -24.2% | activity, negative = cell killing [5]: -8.55% | activity, negative = cell killing [6]: -15.5% | activity, negative = cell killing [7]: -4.7% | Potency (tumour line A): 44.7 µM (active)

CC(Cc1ccccc1)NC=O (configuration not stated)
activity, negative = cell killing [1]: -10.4% | activity, negative = cell killing [2]: 2.52% | activity, negative = cell killing [4]: -28.9%

C[C@]12CC[C@H](OS(=O)(=O)O)CC1=CC[C@@H]1[C@@H]2CC[C@]2(C)C(=O)CC[C@@H]12
activity, negative = cell killing [1]: 3.89% | activity, negative = cell killing [2]: -2.35% | activity, negative = cell killing [3]: -29.4% | activity, negative = cell killing [4]: -15.3%

O=c1[nH]c(=O)n(Cl)c(=O)n1Cl
activity, negative = cell killing [1]: -3.23% | activity, negative = cell killing [2]: -0.766% | activity, negative = cell killing [3]: -8.9% | activity, negative = cell killing [4]: 7.98%

CCC1C(C)=NN=C(c2ccc(OC)c(OC)c2)c2cc(OC)c(OC)cc21 (configuration not stated)
activity, negative = cell killing [1]: -16.7% | activity, negative = cell killing [2]: -19% | activity, negative = cell killing [4]: -6.07%

N#CC1(N2CCCCC2)CCCCC1
activity, negative = cell killing [1]: -11.3% | activity, negative = cell killing [2]: -14.5% | activity, negative = cell killing [4]: -18%

CCC(C)(S(=O)(=O)CC)S(=O)(=O)CC
activity, negative = cell killing [1]: -9.18% | activity, negative = cell killing [2]: -21.6% | activity, negative = cell killing [3]: -5.61% | activity, negative = cell killing [4]: -8.4%

O=C1CCCCC1CN1CCCCC1 (configuration not stated)
activity, negative = cell killing [1]: -12.3% | activity, negative = cell killing [2]: 4.04% | activity, negative = cell killing [4]: -15.7%

O=[N+]([O-])c1cc(I)c(O)c(I)c1
activity, negative = cell killing [4]: -4.29% | Potency (tumour line A): 25.1 µM (active) | Potency (tumour line D): 22.4 µM (active)

CCCSP(=O)(OCC)SCCC
activity, negative = cell killing (at 91.6 µM (top of the series), tumour line A): -29.2% | activity, negative = cell killing [5]: -4.25% | activity, negative = cell killing [6]: -15.9% | activity, negative = cell killing [7]: 13.9%
